LDHA block: qHTS assay for inhibitors of human lactate dehydrogenase | purified LDHA, NADH/diaphorase-resazurin fluorescence; stronger effect = lower value | L-lactate dehydrogenase A chain (Homo sapiens), P00338 | AID 1347041, 2019 | activity change, % (values are at about 110 or 230 µM) | hit rate 0.15% among 480,000; in the data active = activity change below about -30%; inconclusive = mostly about -25% to -30%
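Resorufin fluorescence (ex540/em590), read at 0 and 20 min after diaphorase/resazurin addition, reports the NADH left after a 5 min room-temperature reaction of 2 nM human LDH5 with 0.06 mM NADH and 0.2 mM pyruvate.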
HepG2 tox-1: qHTS for Inhibitors of TGF-b: Cytotox Counterscreen. HepG2 CAGA-GFP viability, ATP luminescence, 18 h. Potency, µM (doses to about 46.1 µM), actives largely listed as cytotoxic. hit rate 0.76% among 410,000
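HepG2 CAGA-GFP cells (1000/well, DMEM with 1% FBS) received compound, then TGF-beta at 500 pg/mL final, and were incubated 18 hours at 37 degrees C. Viability was read by CellTiter-Glo luminescence. Media-only wells were set as complete cell-killing and DMSO as no toxicity.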
TGFb SMAD3 inh: qHTS for Inhibitors of TGF-b; AID 588855, 2011; hit rate 1.2% among 410,000; Potency, µM (titrated, usually from 46.1 µM), hits mostly inhibitors; HepG2 CAGA-GFP TGF-b/SMAD3 reporter, GFP fluorescence, 18 h; TGF-beta stimulated, 500 pg/mL final; also: nearly all actives have a fitted effect of over 65% in size
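Smad-responsive CAGA-GFP expression was quantified in HEPG2 cells exposed to compounds and 500 pg/mL final TGF-beta for 18 h at 37 degrees C; unstimulated wells defined full inhibition.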
ATXN viability: Viability Counterscreen for Primary qHTS for Inhibitors of ATXN expression. S2 cells (HEK-293 line with an ATXN2-luciferase reporter) viability, CellTiter-Fluor protease fluorescence, 24 h. Potency, µM (doses to about 56.7 µM), usual class: cytotoxic. hit rate 0.49% among 400,000. AID 651635, 2014; also: nearly all actives have a fitted effect of over 40% in size
mIDH1 inhibitor: qHTS for Inhibitors of mutant isocitrate dehydrogenase 1 (IDH1): qHTS; Isocitrate dehydrogenase [NADP] cytoplasmic (Homo sapiens), O75874; IDH1-R132H enzyme, NADPH consumption, diaphorase/resazurin fluorescence; Potency, µM (titrated, usually from 76.6 µM), hits mostly inhibitors; hit rate 0.093% among 390,000; also: nearly all actives have a fitted effect of over 65% in size
Target sequence (O75874 whole entry R132H, stated change not applied): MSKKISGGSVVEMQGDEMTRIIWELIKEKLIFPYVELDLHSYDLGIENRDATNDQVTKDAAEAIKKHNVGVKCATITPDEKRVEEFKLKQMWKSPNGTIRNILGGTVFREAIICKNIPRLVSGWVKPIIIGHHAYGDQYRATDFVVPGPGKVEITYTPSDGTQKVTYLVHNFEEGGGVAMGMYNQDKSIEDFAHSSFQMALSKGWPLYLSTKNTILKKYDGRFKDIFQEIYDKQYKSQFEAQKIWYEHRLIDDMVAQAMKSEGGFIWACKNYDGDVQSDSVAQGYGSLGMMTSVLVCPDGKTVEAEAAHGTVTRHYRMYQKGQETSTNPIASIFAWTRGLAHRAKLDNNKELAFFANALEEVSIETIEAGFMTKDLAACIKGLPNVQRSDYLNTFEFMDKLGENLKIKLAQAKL
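IDH1-R132H (0.5 ug/mL dispensed) in pH 7.5 Tris buffer was preincubated 30 min with compound, then given a substrate mix of 0.016 mM NADPH and 2 mM alpha-KG for 80 min at room temperature; remaining NADPH was read by diaphorase/resazurin fluorescence.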
ATXN2 expr inh: Primary qHTS for Inhibitors of ATXN expression. HEK-293 ATXN2-luciferase reporter, luminescence, 24 h. Potency, µM (top dose mostly 57 µM), most hits filed as inhibitors. hit rate 0.72% among 360,000; also: nearly all actives have a fitted effect of over 55% in size
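ATXN2-luciferase reporter cells (luciferase flanked by upstream and downstream ATXN2 gene portions) were treated 24 h at 37 °C with compounds at up to 57 uM. SteadyGlo luminescence gave expression; GF-AFC fluorescence gave viability.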
TGFb confirm: qHTS for Inhibitors of TGF-b: Confirmation of Cherry Picks; Potency, µM (top dose mostly 46.1 µM), actives largely listed as inhibitors; shares compounds with TGFb SMAD3 inh; hit rate 63% among 1,600; AID 720534, 2013; HepG2 CAGA-GFP TGF-b reporter, GFP fluorescence, 18 h; cells stimulated with TGF-beta, 500 pg/mL; also: nearly all actives have a fitted effect of over 65% in size
HepG2 tox-2: qHTS for Inhibitors of TGF-b: Cytotox Counterscreen for Cherry Picks; Potency, µM (doses to about 46.1 µM), hits mostly inhibitors; HepG2 CAGA-GFP viability, ATP luminescence, 18 h; cells stimulated with TGF-beta, 500 pg/mL; hit rate 27% among 1,600; shares compounds with TGFb SMAD3 inh; also: nearly all actives have a fitted effect of over 70% in size
TGFb CCL64 inh: qHTS for Inhibitors of TGF-b: CCL64 Cells Orthogonal Assay for Cherry Picks. AID 720536, 2013. CCL64 CAGA-GFP reporter, TGF-b stimulated, GFP fluorescence, 18 h. hit rate 41% among 1,600. shares compounds with TGFb SMAD3 inh. Potency, µM (titrated, usually from 46.1 µM), usual class: inhibitors; also: nearly all actives have a fitted effect of over 65% in size
COP TGFb inh: qHTS for Inhibitors of TGF-b: Hit Validation in HepG2 Cells using COP promoter; Potency, µM (highest dose often 46.1 µM), actives largely listed as inhibitors; HepG2 COP-GFP TGF-b reporter, GFP fluorescence, 18 h; cells stimulated by added recombinant TGF-beta; hit rate 3% among 1,600; shares compounds with TGFb SMAD3 inh; also: nearly all actives have a fitted effect of over 70% in size
Of the large screens only hits and unclear results are named; the others gave an inactive call (follow-up assays come after a bar, where shown). Shown are actives, neighbours in structure and some others; about 2.2% of the full set was active somewhere. Unless noted, calls follow the shape of the dose curve; as a rule, active = well fitted curve in the direction sought with a large enough effect; inconclusive = small, poorly fitted or top-dose-only effect, or another doubt; inactive = no such curve, though single readings can be large; an effect the other way counts as inactive or inconclusive.

O=C(NCCN1CCCCC1)c1cc2ccccc2[nH]1	none
Cc1cc(Cl)ccc1N=c1ssnc1Cl	TGFb SMAD3 inh 7.9µM | TGFb confirm 23µM | HepG2 tox-2 inconclusive | TGFb CCL64 inh inconclusive | COP TGFb inh inactive
CC(C)CC(COCc1cccc(Cl)c1)N1CCN(C(=O)c2ccc(C(F)(F)F)cc2)CCC1=O (configuration not stated)	TGFb SMAD3 inh 10µM (no result: ATXN viability) | TGFb confirm 18.4µM | HepG2 tox-2 inactive | TGFb CCL64 inh inconclusive | COP TGFb inh inactive
O=C(N/N=C/c1ccc[nH]1)c1ccc(O)cc1	none
CN(C)C(=O)CNc1ccn2nc(-c3cccc(OCCN4CCOCC4)c3)cc2n1	none (no result: mIDH1 inhibitor)
CCOC(=O)c1ccc(Nc2nc3ccccc3nc2NS(=O)(=O)c2cc(C)ccc2C)cc1	none (no result: HepG2 tox-1, TGFb SMAD3 inh, ATXN viability, mIDH1 inhibitor, ATXN2 expr inh)
CC(C)C[C@@H](CN1CCCC1CN1C(=S)NC[C@@H]1Cc1ccc(O)cc1)N1C[C@H](Cc2ccccc2)N(CC2CCCCCC2)C1=S (some centres not stated)	TGFb SMAD3 inh 16µM, ATXN viability inconclusive | TGFb confirm 10µM | HepG2 tox-2 inconclusive | TGFb CCL64 inh 2.1µM | COP TGFb inh inactive
Cc1cc(NC(=O)CCCS(=O)(=O)c2nc(-c3cccs3)cc(C(F)(F)F)n2)no1	TGFb SMAD3 inh 14µM, ATXN viability 28µM, ATXN2 expr inh inconclusive
COc1cccc2c1-c1c(O)cccc1C2=O	none (no result: ATXN2 expr inh)
NC(=S)NN=Cc1c[nH]c2nccnc12	TGFb SMAD3 inh 13µM, ATXN viability inconclusive (no result: ATXN2 expr inh) | TGFb confirm inconclusive | HepG2 tox-2 inconclusive | TGFb CCL64 inh inactive | COP TGFb inh inactive
COc1cc(/C=C(/C(=O)c2cccs2)c2nc3ccccc3[nH]2)ccc1O	TGFb SMAD3 inh 15.8µM, ATXN viability inconclusive, ATXN2 expr inh inconclusive | TGFb confirm 7.31µM | HepG2 tox-2 13µM | TGFb CCL64 inh 13µM | COP TGFb inh inactive
CCOC(=O)Cn1nnnc1CN1CCN(c2ccc(OC)cc2)CC1	ATXN viability inconclusive
CCCOc1cccc(C(=O)Nc2cccc(NC(=O)c3ccc(Cl)cc3Cl)c2)c1	TGFb SMAD3 inh inconclusive
CC(C)n1c(NCc2cccs2)nc2ccccc21	none
CCC(=O)NC(Nc1sc2c(c1C(=O)OC)CCC2)C(Cl)(Cl)Cl (configuration not stated)	TGFb SMAD3 inh 11.2µM | TGFb confirm 20.6µM | HepG2 tox-2 inactive | TGFb CCL64 inh inconclusive | COP TGFb inh inactive
C[C@@H]1C[C@@H]2OC(=O)[C@]3(C)[C@H]2[C@@H](OC3(C)O)[C@]2(C)C(=O)C=C[C@H]12 (some centres not stated)	none
COc1ccc([C@H]2CC(=O)C=C(c3ccc(Cl)c(C(F)(F)F)c3)C2)cc1	TGFb SMAD3 inh 8.9µM | TGFb confirm inconclusive | HepG2 tox-2 inconclusive | TGFb CCL64 inh inconclusive | COP TGFb inh inactive
CCOC(=O)C1CCCN(C(=O)Cc2ccc(C)cc2)C1 (configuration not stated)	TGFb SMAD3 inh 10µM | TGFb confirm inactive | HepG2 tox-2 inactive | TGFb CCL64 inh inactive | COP TGFb inh inactive
CCCCCOC(=O)Cn1c(N2CCOCC2)nc2c1c(=O)[nH]c(=O)n2C	none
C[C@@H]1CN([C@@H](C)CO)C(=O)c2cccc(NC(=O)Nc3ccc(F)cc3)c2O[C@@H]1CN(C)Cc1ccc(Oc2ccccc2)cc1	TGFb SMAD3 inh 4µM, ATXN viability 18µM, ATXN2 expr inh inconclusive | TGFb confirm 16µM | HepG2 tox-2 inconclusive | TGFb CCL64 inh 6.5µM | COP TGFb inh inactive
CC(=O)n1nc(-c2ccncc2)nc1SCC(=O)Nc1cccc(Cl)c1	TGFb SMAD3 inh 3.98µM | TGFb confirm 3.66µM | HepG2 tox-2 inactive | TGFb CCL64 inh 7.31µM | COP TGFb inh inactive
O=C(Nc1nc2ccccc2s1)c1ccc([N+](=O)[O-])o1	TGFb SMAD3 inh inconclusive, ATXN viability inconclusive (no result: ATXN2 expr inh)
Cc1cc(C(=O)Nc2cccc(-c3nc(CNC(=O)c4cnccn4)c(C)o3)c2)c(C)o1	none (no result: LDHA block, HepG2 tox-1, TGFb SMAD3 inh, mIDH1 inhibitor, ATXN2 expr inh)

High-throughput results: PubChem BioAssay, National Center for Advancing Translational Sciences (NCATS)
